Reference: PubChem BioAssay
Values without a mark were called inactive. The rule behind the calls is not given here.

target: Pantothenate synthetase (Mycobacterium tuberculosis (strain ATCC 25618 / H37Rv)) (UniProt P9WIL5); experiment: Recombinant Mtb pantothenate synthetase (PanC) inhibitors, coupled enzyme, confirmatory (AID 375); details: coupled enzyme assay; at 10 µM, stronger effect = higher value;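 note: 0% = full reaction with vehicle and 100% = no enzyme background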
Sequence (P9WIL5 whole entry, looked up): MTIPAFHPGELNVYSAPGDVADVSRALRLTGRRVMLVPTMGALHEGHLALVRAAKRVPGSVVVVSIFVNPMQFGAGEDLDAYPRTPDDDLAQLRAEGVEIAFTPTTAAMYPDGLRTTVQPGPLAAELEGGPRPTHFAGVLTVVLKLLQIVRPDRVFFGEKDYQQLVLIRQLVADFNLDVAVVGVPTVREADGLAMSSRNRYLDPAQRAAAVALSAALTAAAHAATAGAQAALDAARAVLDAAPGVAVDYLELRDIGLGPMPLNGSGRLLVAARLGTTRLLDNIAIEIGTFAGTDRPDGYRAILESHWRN

Row | Structure (SMILES) | inhibition [%]
1 | CCC(C)OC(=O)c1[nH]c2c(c1C)C(=O)CC(c1ccc(N(C)C)cc1)C2 (stereo not given) | 0
2 | COC(=O)c1ccc(C)c(NS(=O)(=O)c2ccc3c(c2)OCCO3)c1 | 0
3 | C=CCNC(=O)CNS(=O)(=O)c1ccc(F)cc1 | 2
4 | O=C(CCN1C(=O)C2C3C=CC(C3)C2C1=O)Nc1c(F)cc(F)cc1Br (stereo not given) | 0
5 | CN(C)CC(=O)N1c2ccccc2CCc2ccc(NC(=O)c3ccc(N)cc3)cc21 | 0
6 | CCn1c(=O)c(C(=O)NCCc2ccccc2)c(O)c2ccccc21 | 0
7 | CC(=O)N1CCc2cc(S(=O)(=O)NCCC(=O)Nc3cc(C)cc(C)c3)ccc21 | 2
8 | COc1ccc(N2C(=O)C3C4C=CC(C4)C3C2=O)nn1 (stereo not given) | 8
9 | COc1cccc(C2CC(=O)Nc3c2c(=O)n(C)c(=O)n3C)c1OC (stereo not given) | 6
10 | Cc1cc(NC(=O)CCOc2ccccc2)no1 | 0
11 | CN(C)c1oc(-c2ccccc2Cl)nc1C#N | 4
12 | Cc1ccc2c(c1C)NC(C)CC2C (stereo not given) | 0
13 | C=CCc1cc(C(=O)N2CCCCC2)ccc1O | 0
14 | Cc1ccc(-c2noc(-c3ccccc3C(=O)NCC3CCCO3)n2)cc1 (stereo not given) | 6
15 | COc1cccc2cc(C(=O)Nc3cccnc3N3CCOCC3)c(=O)oc12 | 0
16 | CCCS(=O)(=O)N1CCCC(C(=O)N2CCC(Cc3ccccc3)CC2)C1 (stereo not given) | 0
17 | Cc1cccc(NC(=O)c2ccccc2O)c1C | 0
18 | COc1cc(C2N3CC4(C)CN2CC(C)(C3)C4)ccc1O (stereo not given) | 0
19 | CCC(=O)c1ccc(OCC(=O)N2CCc3cc(OC)c(OC)cc3C2)cc1 | 0
20 | COC(=O)c1cc(S(=O)(=O)N2CCC(C)CC2)ccc1F | 6

Row | Structure (SMILES) | inhibition [%]
21 | C=CCN(CC=C)C(=O)CN1C(=O)c2ccccc2C1=O | 0
22 | Cc1nn(Cc2ccccc2)c2c1C(c1ccncc1)C(C#N)=C(N)O2 (stereo not given) | 0
23 | Cc1cc2nc(C3CCN(CC4COc5ccccc5O4)CC3)[nH]c2cc1C (stereo not given) | 6
24 | CC(NS(=O)(=O)c1ccc(OCC(=O)N2CCOCC2)c(Cl)c1)c1ccccc1 (stereo not given) | 1
25 | CCCCNC(=O)OC(C)CNC(=O)Oc1cccc(C)c1 (stereo not given) | 0
26 | O=C(CSc1nnc(-c2ccco2)n1CC1CCCO1)N1CCCCC1 (stereo not given) | 0
27 | c1ccc(-c2oc3ncnc(NCCN4CCOCC4)c3c2-c2ccccc2)cc1 | 4
28 | CCCOc1ccc2ccccc2c1/C=N/n1cnnc1 | 5
29 | Cc1ccc(NC(=O)CSc2nnc(-c3ccncc3)n2C)cc1C | 0
30 | CCOC(=O)CSc1nc2cc(C(=O)NCc3ccco3)ccc2c(=O)n1C1CCCCC1 | 0
31 | COC(=O)c1cnn2c(C(F)(F)F)cc(-c3ccco3)nc12 | 0
32 | CCOc1cc2[nH]c(=O)n(CCCCC(=O)NCc3ccco3)c(=O)c2cc1OCC | 6
33 | Cc1ccc(S(=O)(=O)NCC(=O)OCN2C(=O)c3ccccc3C2=O)cc1 | 4
34 | COc1ccc(-c2nc(CCNC(=O)c3ccco3)cs2)cc1OC | 5
35 | Cc1c(C)[n+](=O)c2c(n1[O-])CCCCC2 | 1
36 | CCOC(=O)CSc1nc2ccccc2n1CC(=O)N1CCN(c2ccccc2)CC1 | 0
37 | Cn1nc(-c2ccc(C(=O)N3CCN(c4ccccc4)CC3)cc2)c2ccccc2c1=O | 0
38 | COc1ccccc1CN1CC(C(=O)N2CCN(c3ccc(F)cc3)CC2)CC1=O (stereo not given) | 0
39 | O=C(O)c1ccc(C2SCC(=O)N2Cc2ccccc2)cc1 (stereo not given) | 2
40 | CC1(C)CC2CC(C)(CN2S(=O)(=O)c2ccc(N)cc2)C1 (stereo not given) | 0
